In PubChem BioAssay (NCI) one finds growth data, which are given here for seven molecules.

What all share (test): NCI-60 one-dose screen, 48 h (100 = growth as untreated, 0 = no growth, -100 = all killed)
Holding throughout (conditions): 10 µM unless noted

The subject of experiment [1] is HCT-15 colon.
For experiment [2], the system named is HT29 colon.
The subject of experiment [3] is SNB-75 CNS.
For experiment [4], the system named is SNB-19 CNS.
Experiment [5] deals with U251 CNS.
Experiment [6] concerns SK-MEL-5 melanoma.
The subject of experiment [7] is UACC-62 melanoma.
For experiment [8], the system named is LOX IMVI melanoma.
The subject of experiment [9] is SK-MEL-28 melanoma.
Experiment [10] deals with SK-MEL-2 melanoma.
In experiment [11] the test system is SN12C renal.
The subject of experiment [12] is UO-31 renal.
The subject of experiment [13] is TK-10 renal.
For experiment [14], the system named is ACHN renal.
The test system of experiment [15] is CAKI-1 renal.
Experiment [16] relates to A498 renal.
Experiment [17] concerns CCRF-CEM leukemia.
Experiment [18] deals with MOLT-4 leukemia.
In experiment [19] the test system is EKVX NSCLC.
For experiment [20], the system named is PC-3 prostate.

The structures appear in SMILES notation. Values joined by “and” are separate entries in the source; they are usually repeats but may differ in a detail not shown here. Equal entries are not always repeated. About 83,000 compounds went through this panel and 20% of them were active in at least one assay; those are over-represented in the sample as a whole.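 Cell lines were cultured in 96-well plates, exposed to a single compound concentration, and assessed for percent growth 48 hours later.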 A number with no mark means an inactive call. Active and inactive are the calls of the source. How the source made its calls: active means growth percent below 10; inactive means the rest.

Take `O=C(NNc1ccccc1)c1ccccc1`: the growth was 47.7% and 40.7% in [1]; 85.5% and 84.8% in experiment [2]; 70.6% and 87.6% in experiment [3]; 95% and 99.3% in experiment [4]; 90.8% in experiment [5]; 98.8% and 100% in experiment [6]. The growth in [7] is 29.6% and 30.9%; in [8], 58.4% and 52.7%; in experiment [9], 89.8% and 108%; in experiment [10] it was 81.5% and 49.8%; in experiment [11] it was 84.5% and 80%; in [12] it was 51.1%. Moreover, the growth in experiment [13] is 65.3%; in experiment [14], 57% and 38.5%; in [15], 22.7%; in experiment [16], 118% and 103%; in experiment [17] it was 56.8% and 49.8%; in experiment [18] it was 54.4% and 41.3%.

In the case of `Cc1nc2cccc(NCCCCC(=O)NO)c2c(=O)n1-c1ccccc1`, the growth in experiment [1] is 71.6%; in [2] it was 52.1%; in experiment [3] it was 45.1%; in experiment [4], 65.5%; in [5] it was 70.2%; in experiment [6] it was 34.9%. Besides, the growth is 31.8% in experiment [7]; 75.8% in experiment [8]; 58.3% in [9]; 55.9% in experiment [10]; 63.8% in experiment [19]; 69.8% in experiment [11]. Further, the growth in experiment [12] was 56.6%; in experiment [13], 37.1%; in [14], 54.3%; in [15], 55.6%; in [16], 48.5%; in experiment [17], 25.3%. Also, the growth in experiment [18] was 25.1%.

For `COCCOc1cc2ncnc(N3CCN(S(=O)(=O)c4ccccc4Cl)CC3)c2cc1OCCOC`, the growth in experiment [1] was 52.3%; in [2], 81.8%; in [3], 88.2%; in [4] it was 86.1%; in experiment [5], 90.1%; in experiment [6], 58.8%. Besides, the growth in [7] is 61%; in experiment [8] it was 83.1%; in experiment [9] it was 82.8%; in experiment [10], 88.1%; in experiment [19] it was 90.9%; in experiment [11], 105%. In addition, the growth in experiment [12] was 70%; in experiment [13] it was 98.9%; in [14] it was 97.5%; in experiment [15] it was 86.6%; in [17] it was 79%; in [18], 65.2%.

With `CCOC(=O)C1=C(C)N=C2SC=C(c3ccc(F)cc3)N2[C@H]1c1cn(-c2ccccc2)nc1-c1ccc(Cl)cc1`, the growth in experiment [1] is 92.9%; in [2], 101%; in [3], 78.2%; in experiment [4] it was 92.1%; in experiment [5], 88%; in experiment [6], 96.4%. Also, the growth was 81.6% in experiment [7]; 95.7% in [8]; 106% in experiment [9]; 97.4% in experiment [10]; 88.4% in experiment [19]; 98.6% in [11]. Moreover, the growth in experiment [12] was 85.1%; in [13], 93.6%; in experiment [14], 101%; in [15], 84.1%; in [16] it was 89.7%; in [17], 95.5%. Besides, the growth in experiment [18] is 78.3%.

For the molecule `COc1ccc(-c2cc(-c3cccnc3)nc3sc4c(Cl)nnnc4c23)cc1OC`, the growth in [1] is 69.9%; in experiment [2], 87.9%; in experiment [3] it was 81.5%; in experiment [4], 95.6%; in experiment [5] it was 92.1%; in experiment [6], 84.4%. In addition, the growth is 81% in experiment [7]; 36.4% in experiment [8]; 112% in experiment [9]; 98.3% in [10]; 111% in [19]; 92.9% in experiment [11]. Besides, the growth in [12] was 76.3%; in experiment [13], 129%; in experiment [14], 87.4%; in [15], 101%; in [16] it was 88.1%; in experiment [17] it was 33.6%. In experiment [18], the growth was 49.1%.

Regarding `COc1cc(C(=O)c2ccccc2C(=O)O)c(OC)c2c1CCCC2`, the growth in experiment [1] is 93.4% and 104%; in [2] it was 105% and 98.2%; in experiment [3] it was 94.1% and 87.4%; in experiment [4] it was 94.6% and 102%; in [5], 97% and 100%; in experiment [20], 93.3% and 103%. The growth in experiment [6] was 96.6% and 97.5%; in [7] it was 96.1% and 101%; in experiment [8], 94.3% and 94.1%; in [9], 102% and 113%; in [11] it was 96.4% and 98.3%; in experiment [12] it was 81.9% and 84.1%. Moreover, the growth in experiment [13] was 67.5% and 107%; in experiment [14], 102% and 103%; in experiment [15], 98.2% and 98.9%; in experiment [16], 52.8% and 110%; in [17], 113% and 90.4%; in experiment [18], 86.3% and 95.7%.

In the case of `CC[C@]1(O)CC2CN(CCc3c([nH]c4ccccc34)C(C(=O)OC)(c3cc4c(cc3OC)N(C=O)[C@H]3[C@@](O)(C(=O)OC)[C@H](OC(C)=O)[C@]5(CC)[C@@H]6C[C@@H]6CN6CC[C@]43[C@@H]65)C2)C1` (some centres undefined), the growth was 15.5% in experiment [1]; -21.1% (active) in experiment [2]; 10.8% in [3]; 37.5% in experiment [4]; 6.57% (active) in experiment [5]; -49.4% (active) in experiment [6]. Further, the growth in [7] is 37.2%; in experiment [8], 26.6%; in experiment [9], 69.5%; in experiment [10], 11.6%; in experiment [19], 43.4%; in experiment [11], 30.1%. In addition, the growth in experiment [12] is 31.1%; in experiment [13] it was 50%; in experiment [15] it was 32.1%; in experiment [16], -20% (active); in experiment [17], 13.6%; in [18], 13.1%.
